TDP1 cell CPT – qHTS for Inhibitors of human tyrosyl-DNA phosphodiesterase 1 (TDP1): qHTS in cells in presence of CPT; chicken DT40 Tdp1-/-;hTDP1 cells + 20 nM CPT, ATP luminescence, 48 h; Potency, µM (top dose mostly 46.2 µM), usual class: inhibitors; hit rate 12% among 420,000; also: nearly all actives have a fitted effect of over 55% in size
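Chicken DT40 Tdp1-/- cells complemented with human TDP1, 400 cells/well, exposed to compounds plus 20 nM camptothecin for at least 48 h at 37 C; viability read as ATP content by CellTiter-Glo luminescence.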
TDP1 block – qHTS Assay for Inhibitors of Tyrosyl-DNA Phosphodiesterase (TDP1); hit rate 0.28% among 350,000; Tyrosyl-DNA phosphodiesterase 1 (Homo sapiens), Q9NUW8; recombinant TDP1, AlphaScreen DNA substrate cleavage; Potency, µM (highest dose often 130 µM), hits mostly inhibitors; AID 485290, 2010; also: nearly all actives have a fitted effect of over 40% in size
Target sequence (Q9NUW8 whole entry, looked up): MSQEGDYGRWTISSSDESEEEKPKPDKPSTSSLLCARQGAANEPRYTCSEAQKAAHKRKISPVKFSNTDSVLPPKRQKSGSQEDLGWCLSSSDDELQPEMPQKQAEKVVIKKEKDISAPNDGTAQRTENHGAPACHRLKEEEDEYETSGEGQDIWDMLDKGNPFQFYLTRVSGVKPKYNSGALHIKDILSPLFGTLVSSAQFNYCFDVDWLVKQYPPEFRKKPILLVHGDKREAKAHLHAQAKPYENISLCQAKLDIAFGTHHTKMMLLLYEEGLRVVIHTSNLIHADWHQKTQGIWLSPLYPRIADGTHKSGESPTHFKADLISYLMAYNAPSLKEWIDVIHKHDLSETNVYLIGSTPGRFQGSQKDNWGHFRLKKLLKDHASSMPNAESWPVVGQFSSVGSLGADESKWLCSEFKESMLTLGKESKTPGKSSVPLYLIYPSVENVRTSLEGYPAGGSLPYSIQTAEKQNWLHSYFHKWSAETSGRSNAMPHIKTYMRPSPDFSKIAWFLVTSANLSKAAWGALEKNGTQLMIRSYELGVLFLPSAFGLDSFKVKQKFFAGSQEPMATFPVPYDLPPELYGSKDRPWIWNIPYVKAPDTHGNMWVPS
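Compounds were preincubated with Tdp1 (1 nM final) for 15 min at room temperature before substrate (15 nM final) started a 5 min reaction; beads (10 ug/ml final) were then added for 10 min before AlphaScreen detection.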
DT40 TDP1 no CPT – qHTS for Inhibitors of human tyrosyl-DNA phosphodiesterase 1 (TDP1): qHTS in cells in absence of CPT; DT40 Tdp1-/- hTDP1 cells, no CPT, ATP luminescence, 48 h; Potency, µM (highest dose often 46.2 µM), most hits filed as inhibitors; hit rate 15% among 420,000; AID 686978, 2013; also: nearly all actives have a fitted effect of over 55% in size
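No-CPT arm: Tdp1-/-;hTDP1 DT40 cells (400/well) plus compounds, incubated ≥48 hr at 37 °C. Readout CellTiter-Glo luminescence.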
ClpP mod – qHTS Assay for Activators of ClpP | ATP-dependent Clp protease proteolytic subunit (Bacillus subtilis (strain 168)), P80244 | purified B. subtilis ClpP, FRET peptide cleavage, 20 min | Potency, µM (highest dose often 57.5 µM) | hit rate 1.9% among 340,000; active = well fitted falling curve with a large enough effect; inconclusive = small, poorly fitted or top-dose-only effect; inactive = no such curve, though single readings can be large or run the other way; also: the source files actives as falling curves though it sought activators and does not explain the sign; nearly all actives have a fitted effect of over 65% in size
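Purified B. subtilis ClpP, 10 microg/mL final in Tris/HCl pH8 with KCl, BSA, glycerol and Tween-20, cleaved an Abz/nitrotyrosine-quenched decapeptide. Fluorescence (ex 320, em 430) was read at 0 and 20 min at room temperature. Delta was normalized to 5.8 microM ADEP and DMSO/no-enzyme controls.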
A number is an active result; – = inactive; ? = inconclusive; · = no result given; [ ] = remark or other dose. An excerpt weighted towards active compounds, which were near 17% of everything screened. Unless noted, calls follow the shape of the dose curve; as a rule, active = well fitted curve in the direction sought with a large enough effect; inconclusive = small, poorly fitted or top-dose-only effect, or another doubt; inactive = no such curve, though single readings can be large; an effect the other way counts as inactive or inconclusive.

SMILES	TDP1 cell CPT	TDP1 block	DT40 TDP1 no CPT	ClpP mod
O=C(/C=C1\NC2(CCCC2)Cc2ccccc21)N1CCOCC1	11.6µM	–	11.6µM	–
CCOC(=O)c1c(C)c(C(=O)Nc2cc(F)ccc2F)c(C)n1C	18.4µM	–	10.3µM	–
COc1cccc(CCNC(=O)c2ccc(Cn3c(SCc4ccccc4)nc4cccnc43)cc2)c1	?	–	20.6µM	25.1µM
Cc1[nH]c(=O)c(C(=O)/C=C/c2ccccc2F)c2c1CCCC2	4.6µM	–	3.3µM	–
Cc1ccccc1OCCNC(=O)CNC(=O)c1ccccc1O	–	–	–	28µM
O=C(CSc1nnc(CNC(=O)c2cccs2)o1)Nc1ccccc1C(F)(F)F	–	–	–	–
CN(CC(=O)NCC(=O)Nc1ccc(F)cc1)CC(=O)Nc1ccc(Cl)c(C(F)(F)F)c1	–	·	–	–
COc1ccc(NS(=O)(=O)c2ccc3[nH]c4c(c3c2)CCCC4)c(OC)c1	20.6µM	–	20.6µM	–
O=C(NCc1ccccc1)c1cc2sccc2n1Cc1ccc(Cl)cc1	–	–	–	?
O=C(Nc1ccc(N2CCN(C(=O)c3ccc(Cl)cc3)CC2)cc1)c1cccs1	–	–	–	–
COc1ccc(Cc2c3cc(OC)c(OC)cc3cc[n+]2C)cc1OC	–	·	–	–
C=CC1=C2C=C(C3CC3)N(CCN3CCOCC3)C=C2C(=O)C(C)(OC(=O)c2ccco2)C1=O (stereo unspecified)	·	–[12.3 µM]	·	·
CCn1c(=O)c2[nH]c(SC)nc2n(CC)c1=O	–	·	–	–
COc1cc(/C=C2/CC/C(=C/c3ccc(O)c(OC)c3)C2=O)ccc1O	20.6µM	·	?	–
CSc1nc(NS(=O)(=O)c2ccc(F)cc2F)nn1C	–	–	–	–
Cc1cc([N+](C)(C)C)cc(C)c1/C=C/c1ccnc2ccccc12	3.5µM	·	3.2µM	–
CCOC(=O)CC(=O)CSc1ncnc2c1nnn2-c1ccc(OC)cc1	–	–	–	·
COc1cccc(C(=O)Nc2ccc3nc(N4CCC(C)CC4)cc(C)c3c2)c1	11.6µM	–	20.6µM	?
S=C1NC(c2ccccc2)=CC(c2ccccc2)N1 (stereo unspecified)	?	–	29.1µM	·
COc1cccc(/C=N/NC(=O)CCc2n[nH]c(=O)[nH]c2=O)c1O	–	–	?	10µM
CCOc1ccc(Nc2ncnc3c2nc2n3CCCCC2)cc1	?	–	20.6µM	–
Cc1ccccc1NC(=O)Cc1nc(-c2c[nH]c(C(=O)N3CCCC3)c2)cs1	18.4µM	–	?	–
O=C(NCc1cccs1)C1Cc2c(-c3ccccc3Oc3ccccc3)ccnc2O1 (stereo unspecified)	?	·	?	–
O=C1CSC(c2ccccn2)N1c1ccc(C(F)(F)F)cc1 (stereo unspecified)	–	–	?	–
COc1ccc2c(c1)C=C/C2=C\c1ccc(N(C)C)cc1	–	·	?	–
SMILES	TDP1 cell CPT	TDP1 block	DT40 TDP1 no CPT	ClpP mod
O=C(C=Cc1ccco1)c1ccc([N+](=O)[O-])cc1	–	·	–	·
O=C1NC[C@H](CCCCN2C[C@H](Cc3ccc(O)cc3)N(CCc3ccccc3)C(=O)C2=O)N(CC2CCCCC2)C1=O	–	·	–	–
Cc1cc(C(O)c2ncc(-c3ccc(Cl)cc3)[nH]2)ccc1F (stereo unspecified)	18µM	·	?	–
NC(c1csc(Nc2cc(Oc3ccccc3)ncn2)n1)C1CCCCC1 (stereo unspecified)	?	·	?	–
Cc1ccc(S(=O)(=O)N2CCC(=O)N([C@H](COCc3ccc(Cl)c(Cl)c3)Cc3ccccc3)CC2)cc1	?	·	?	–
CCc1ccccc1-n1c2c(cc(-c3nc(-c4ccc(Cl)cc4)cs3)c1=O)C(=O)CC(C)(C)C2	–	–	–	?
CN(C)c1ccc(/C=C/c2ccnc3ccccc23)cc1O	11µM	·	10µM	–
O=C(Nc1ccc(F)cc1)c1oc2ccccc2c1NC(=O)C1CCCC1	?	–	18µM	–
CCC(c1nnnn1-c1ccc(OC)cc1)N1CCN(C/C=C/c2ccccc2)CC1 (stereo unspecified)	20.6µM	·	?	–
Cc1ccc(C(=O)N2CCN(c3ccccc3Cl)CC2)cc1[N+](=O)[O-]	29µM	–	?	–
O=C(O)c1ccc(NS(=O)(=O)c2cc(C(=O)O)ccc2Br)cc1	–	–	–	–
COc1ccccc1NC(=O)CN1CCC(n2c(C)nc3cc(F)ccc32)CC1	?	–	23µM	–
COc1cccc(C(O)c2nc(/C=C/c3ccc(C(F)(F)F)cc3)cs2)c1 (stereo unspecified)	?	·	?	28µM
CC(C)(C)c1ccc(OCCN2CCCC2)cc1	–	–	–	–
Cc1nn2c(-c3ccccc3)nnc2c2ccccc12	–	–	–	–
CCn1c(SCC(=O)NCc2ccco2)nnc1-c1cccc(N(C)C)c1	–	·	?	–
O=C(NNC(=S)NC(=O)c1ccc(F)cc1)c1ccncc1	18µM	–	23µM	–
CC(C)CNC(=O)CSc1nc2scc(-c3ccccc3)c2c(=O)[nH]1	–	–	–	22.4µM
COc1cc(C2c3c(-c4ccccc4O)n[nH]c3C(=O)N2Cc2ccncc2)ccc1O (stereo unspecified)	–	–	–	–
Cn1c(=O)c2cc(NC(=O)Cc3ccccc3F)ccc2n1-c1ccc(C(C)(C)C)cc1	23µM	·	16µM	–
Cc1ccc(C(C)NC(=S)NCc2ccc(F)cc2)cc1C (stereo unspecified)	?	–	?	–
COc1cc2c(cc1OC)CN(C(=O)CN1CCN(S(=O)(=O)c3ccccc3Br)CC1)CC2	?	–	2.1µM	–
COc1ccc(C2CC3(CC(C)(C)NC(SC)=N3)Oc3cc(O)cc(C)c32)cc1 (stereo unspecified)	4.61µM	–	5.17µM	–
Cc1ccc(CNC(=O)c2ccc3c(c2)N(Cc2cccc(Cl)c2)C(=O)CS3)cc1	?	–	20.6µM	–
CN(C)CCCn1cc(C2=C(c3c[nH]c4ccccc34)C(=O)NC2=O)c2ccccc21	–	–	24µM	·
Cc1cc2nc(-c3cccc(NC(=O)c4cccc5ccccc45)c3)oc2cc1C	–	–[12.3 µM]	–	–

Source: PubChem BioAssay
